{"source": "PubChem BioAssay AID504616", "about": "(Sanford-Burnham Center for Chemical Genomics, 2011)", "note": "This is one part of the list. Calls of active or inactive are those of the source.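 How the source made its calls: active means mean activity change at or below -40% when tested at 20 µM; inactive means the rest.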", "data": [{"assay": "detection-step artefacts after finished caspase reaction – biochemical, fluorescence, Rh110, 20 µM, artefact control for Apaf-1 activator project, confirmation (AID 504616)", "details": "quenched caspase reaction, Ex480/Em540, at 20 µM", "values": [{"smiles": "O=C(Nc1cccc(C(F)(F)F)c1)c1cnccn1", "fluorescence interference (activity change)": "0.73% (inactive)"}, {"smiles": "O=C(Nc1ccccc1F)c1ccccc1-c1ccccc1", "fluorescence interference (activity change)": "6.9% (inactive)"}, {"smiles": "Clc1cccc(-c2nc3nc4ccccc4nc3n2Cc2ccco2)c1", "fluorescence interference (activity change)": "6.33% (inactive)"}, {"smiles": "CC(=O)CCC(=O)c1ccc2ccccc2c1", "fluorescence interference (activity change)": "15% (inactive)"}, {"smiles": "CN(C)S(=O)(=O)c1ccc(C(=O)NCCN=C2NS(=O)(=O)c3ccccc32)cc1", "fluorescence interference (activity change)": "8.9% (inactive)"}, {"smiles": "COc1ccccc1OCC(=O)Nc1c2c(nn1-c1ccc(F)cc1)CS(=O)(=O)C2", "fluorescence interference (activity change)": "9.44% (inactive)"}, {"smiles": "Cc1cc(NC(=O)c2cccc(N3C(=O)CCC3=O)c2)no1", "fluorescence interference (activity change)": "0.61% (inactive)"}, {"smiles": "C=CCNC(=O)c1ccc(C)c(Br)c1", "fluorescence interference (activity change)": "10.4% (inactive)"}, {"smiles": "Cc1ccc(S(=O)(=O)N2CCOCC2)cc1C(=O)NC(=S)N(Cc1ccccc1)C(C)C", "fluorescence interference (activity change)": "3.5% (inactive)"}, {"smiles": "O=[N+]([O-])c1ccc2nc(-c3ccccn3)[nH]c2c1", "fluorescence interference (activity change)": "5.13% (inactive)"}, {"smiles": "Nc1cc(C(F)(F)F)ccc1N1CCOCC1", "fluorescence interference (activity change)": "-1.22% (inactive)"}, {"smiles": "COC(CNC(=O)Cn1ncc2ccsc2c1=O)OC", "fluorescence interference (activity change)": "-3.81% (inactive)"}, {"smiles": "O=c1[nH]cnc2c1c(-c1ccccc1)cn2-c1ccc(F)cc1", "fluorescence interference (activity change)": "13.3% (inactive)"}, {"smiles": "COc1ccc2c(c1)CCNC2Cc1ccc(OC)c(O)c1", "note": "(stereo unspecified)", "fluorescence interference (activity change)": "-0.08% (inactive)"}, {"smiles": "Cc1ccc(Nc2nc(CSc3nnc(-c4ccncc4)n3-c3ccccc3C)cs2)cc1", "fluorescence interference (activity change)": "11.6% (inactive)"}, {"smiles": "COC(=O)C(C)N(C#N)c1nc(C)nc(C)n1", "note": "(stereo unspecified)", "fluorescence interference (activity change)": "3.06% (inactive)"}, {"smiles": "COc1cc(C2C(C#N)=C(N)Oc3n[nH]c(-c4ccccn4)c32)cc(OC)c1OC", "note": "(stereo unspecified)", "fluorescence interference (activity change)": "14.4% (inactive)"}, {"smiles": "COc1ccc(C2CC(c3ccccc3)Nc3ncnn32)cc1", "note": "(stereo unspecified)", "fluorescence interference (activity change)": "-9.02% (inactive)"}, {"smiles": "O=C(Nc1cccc(-c2nc3ccccc3[nH]2)c1)c1ccc(C(=O)Nc2cccc(-c3nc4ccccc4[nH]3)c2)cc1", "fluorescence interference (activity change)": "7.06% (inactive)"}, {"smiles": "CCOc1ccc(N=C2NC(=O)S/C2=C\\c2ccc(O)cc2)cc1", "fluorescence interference (activity change)": "-1.26% (inactive)"}, {"smiles": "C=CC1=C(C(=O)O)N2C(=O)[C@@H](NC(=O)/C(=N\\OCC(=O)O)c3csc(N)n3)[C@H]2SC1", "fluorescence interference (activity change)": "11.7% (inactive)"}]}]}
